Results filed as inconclusive are left out. Where a call stands in place of a potency, no number is given. A number with no mark means an inactive call. Activity calls are given as the source filed them. Unless noted, calls come from the whole dose curve; as a rule, active = well fitted curve in the direction sought with a large enough effect in the repeat runs; inconclusive = weak or mixed curves; inactive = no such curve, though single readings can be large; an effect the other way counts as inactive or inconclusive.
Target: Nuclear receptor ROR-gamma (Homo sapiens) (UniProt P51449)
Test: qHTS assay to identify small molecule antagonists of the retinoid-related orphan receptor gamma (ROR-gamma) signaling pathway (AID 1159521; note: nearly all actives have a fitted effect of over 50% in size; note: potency is the fitted concentration of half-maximal effect)
Conditions: Tet-on RORgamma CHO cells, RORE-luciferase, 16 h; series mostly up to 92.4 µM
How it was run: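 Decreased RORE-driven luciferase luminescence indicates antagonism. Tet-on RORγ CHO cells received compound, then 1 uM final doxycycline 2 h later; signal read after 16 h incubation.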

Structure (SMILES)	Potency
CCCCCCCCS(=O)C(C)Cc1ccc2c(c1)OCO2 (stereo not drawn)	inactive
Cc1c(C)c2c(c(C)c1OC(=O)CCC(=O)O)CC[C@@](C)(CCC[C@H](C)CCC[C@H](C)CCCC(C)C)O2	27.6 µM (active)
Oc1ccc2cc(SSc3ccc4cc(O)ccc4c3)ccc2c1	48.6 µM (active)
Oc1ccc(C2(c3ccc(O)cc3)CC3CC2C2CCCC32)cc1 (stereo not drawn)	46.6 µM (active)
O=C1C=CC(=O)N1	5.59 µM (active)
Cc1ccc(O)c2ncccc12	15 µM (active)
O=[N+]([O-])c1cc(Cl)c(Cl)c(Cl)c1Cl	inactive
O=Cc1cc(O)ccc1Br	inactive
Nc1cc(C(F)(F)F)ccc1S	26.6 µM (active)
O=CC=C(c1ccccc1)c1ccccc1	61.6 µM (active)
CN(C)C(=O)C1(N2CCCCC2)CCN(CC[C@@]2(c3ccc(Cl)c(Cl)c3)CN(C(=O)c3ccccc3)CCO2)CC1	32.1 µM (active)
CSc1cnc(C)cn1	inactive

Tested on: not listed separately
Test: qHTS assay to identify small molecule agonists of the AP-1 signaling pathway - cell viability counter screen (AID 1159525; calls by dose curve; note: nearly all actives have a fitted effect of over 55% in size; note: potency is the fitted concentration of half-maximal effect)
Conditions: ME-180 AP-1-bla cells viability, ATP luminescence, 5 h; series mostly up to 76.8 µM
How it was run: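 Intracellular ATP by Cell Titer Glo luminescence (30 min, RT) in the same ME-180 AP-1-bla wells after the 5 h compound exposure at 37 °C. Normalised to tetra n-octyl ammonium bromide and DMSO controls.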

Structure (SMILES)	Potency	viability change, negative = cytotoxic
O=C(Nc1ccc(Oc2ccc(Cl)cc2)c(Cl)c1)c1cc(I)cc(I)c1O	inactive	–
Cc1cc(C2CCCCC2)n(O)c(=O)c1	inactive	–
CCCCC(CC)COC(=O)c1ccccc1C(=O)O (stereo not drawn)	inactive	–
CC1(C)CCC(C)(C)c2cc(C(=O)Nc3ccc(C(=O)O)cc3)ccc21	inactive	–
CCOC(=O)c1nc(C(Cl)(Cl)Cl)n(-c2ccc(Cl)cc2Cl)n1	inactive	–
CC(=O)N1CCN(c2ccc(OC[C@H]3CO[C@](Cn4ccnc4)(c4ccc(Cl)cc4Cl)O3)cc2)CC1	49 µM (active)	–
COc1cc(-c2nc(NC(=O)c3cc4cc(C)cc(C)c4n3CC(=O)O)sc2CCC2CCCCC2)c(OC)cc1Cl	28.3 µM (active)	–
N#CSc1ccc(N)c([N+](=O)[O-])c1	inactive	–
OCc1c[nH]c2ccccc12	inactive	–
C[C@H](CCC(=O)O)[C@H]1CC[C@H]2[C@@H]3CC[C@@H]4C[C@H](O)CC[C@]4(C)[C@H]3CC[C@]12C	48.8 µM (active)	–
C=CC(=O)OCCn1c(=O)n(CCOC(=O)C=C)c(=O)n(CCOC(=O)C=C)c1=O	inactive	–
CCCCCCCCS(=O)C(C)Cc1ccc2c(c1)OCO2 (stereo not drawn)	inactive	–
O=C(OC[C@H]1O[C@@H](OC(=O)c2cc(O)c(O)c(OC(=O)c3cc(O)c(O)c(O)c3)c2)[C@H](OC(=O)c2cc(O)c(O)c(OC(=O)c3cc(O)c(O)c(O)c3)c2)[C@@H](OC(=O)c2cc(O)c(O)c(OC(=O)c3cc(O)c(O)c(O)c3)c2)[C@@H]1OC(=O)c1cc(O)c(O)c(OC(=O)c2cc(O)c(O)c(O)c2)c1)c1cc(O)c(O)c(OC(=O)c2cc(O)c(O)c(O)c2)c1	–	1.96% [at 15.8 µM]
Oc1ccc2cc(SSc3ccc4cc(O)ccc4c3)ccc2c1	inactive	–
O=C(Oc1cccc2cccnc12)c1ccccc1	inactive	–
Cc1ccc(O)c2ncccc12	16.9 µM (active)	–
CC[C@@]1(O)C(=O)OCc2c1cc1n(c2=O)Cc2cc3c(CN(C)C)c(O)ccc3nc2-1	inactive	–
Nc1cc(C(F)(F)F)ccc1S	inactive	–
O=CC=C(c1ccccc1)c1ccccc1	inactive	–
C/C(=C(/OCCOc1ccc(Cl)cc1)c1ccc(Cl)cc1Cl)n1ccnc1	inactive	–

Tested on: not listed separately
Test: qHTS assay to identify small molecule agonists of the AP-1 signaling pathway (AID 1159526; calls by dose curve)
Conditions: ME-180 (cervical carcinoma) AP-1-bla reporter, beta-lactamase FRET ratio, 5 h; series mostly up to 76.8 µM

Structure (SMILES)	Potency
CC1(C)CCC(C)(C)c2cc(C(=O)Nc3ccc(C(=O)O)cc3)ccc21	inactive
Clc1ccc2nsnc2c1NC1=NCCN1	inactive
O=Cc1cc(O)ccc1Br	inactive
CSc1cnc(C)cn1	inactive

Target: Retinoic acid receptor RXR-alpha (Homo sapiens) (UniProt P19793)
Test: qHTS assay to identify small molecule agonists of the RXR signaling pathway (AID 1159527; calls by dose curve; note: nearly all actives have a fitted effect of over 35% in size; note: potency is the fitted concentration of half-maximal effect)
Conditions: HEK293T RXRa-UAS-bla, beta-lactamase ratio, 16 h; series mostly up to 76.8 µM
How it was run: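 16 hr incubation of compound-treated RXR-alpha-UAS-bla HEK 293T cells (2% charcoal-stripped FBS, 37 C) preceded a 2 hr room-temperature LiveBLAzer FRET substrate step and blue/green fluorescence measurement.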

Retinoic acid receptor RXR-alpha (Homo sapiens), sequence (P19793 whole entry, looked up): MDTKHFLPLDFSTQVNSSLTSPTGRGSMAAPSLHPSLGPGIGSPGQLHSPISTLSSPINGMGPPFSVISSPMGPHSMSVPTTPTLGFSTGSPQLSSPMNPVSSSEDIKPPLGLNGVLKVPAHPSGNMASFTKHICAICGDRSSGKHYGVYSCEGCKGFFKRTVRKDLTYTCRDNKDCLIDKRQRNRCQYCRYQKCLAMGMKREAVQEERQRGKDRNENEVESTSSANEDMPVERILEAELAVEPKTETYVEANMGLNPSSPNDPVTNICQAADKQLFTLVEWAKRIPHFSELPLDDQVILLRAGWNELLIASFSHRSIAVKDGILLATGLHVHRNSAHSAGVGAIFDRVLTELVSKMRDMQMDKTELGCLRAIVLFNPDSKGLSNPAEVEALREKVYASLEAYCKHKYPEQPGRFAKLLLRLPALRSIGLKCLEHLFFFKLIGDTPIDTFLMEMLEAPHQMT

Structure (SMILES)	Potency
CC1(C)CCC(C)(C)c2cc(C(=O)Nc3ccc(C(=O)O)cc3)ccc21	4.36 µM (active)
Clc1ccc2nsnc2c1NC1=NCCN1	inactive
C/C(=C(/OCCOc1ccc(Cl)cc1)c1ccc(Cl)cc1Cl)n1ccnc1	inactive

Tested on: not listed separately
Test: qHTS assay to identify small molecule agonists of the RXR signaling pathway - cell viability counter screen (AID 1159529); note: nearly all actives have a fitted effect of over 50% in size; note: potency is the fitted concentration of half-maximal effect
Conditions: RXR-alpha-bla HEK293T viability, CellTiter-Glo, 16 h; series mostly up to 76.8 µM
How it was run: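 In this parallel viability measure, GeneBLAzer RXR-alpha HEK 293T cells (2% charcoal-stripped FBS) were given a 5 hr preincubation, treated with compounds 16 hr at 37 C, and read by CellTiter-Glo luminescence.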

Structure (SMILES)	Potency
Cc1cc(C2CCCCC2)n(O)c(=O)c1	inactive
CCCCC(CC)COC(=O)c1ccccc1C(=O)O (stereo not drawn)	inactive
CCc1cc(Cc2cc(CC)c(N)c(CC)c2)cc(CC)c1N	38.9 µM (active)
CCOC(=O)c1nc(C(Cl)(Cl)Cl)n(-c2ccc(Cl)cc2Cl)n1	49 µM (active)
COc1cc(-c2nc(NC(=O)c3cc4cc(C)cc(C)c4n3CC(=O)O)sc2CCC2CCCCC2)c(OC)cc1Cl	20.1 µM (active)
C[C@H](CCC(=O)O)[C@H]1CC[C@H]2[C@@H]3CC[C@@H]4C[C@H](O)CC[C@]4(C)[C@H]3CC[C@]12C	38.7 µM (active)
C=CC(=O)OCCn1c(=O)n(CCOC(=O)C=C)c(=O)n(CCOC(=O)C=C)c1=O	24.5 µM (active)
CCCC(=O)OC[C@@H](OC(=O)CCC)[C@@H](OC(=O)CCC)[C@H](Cn1c2nc(=O)[nH]c(=O)c-2nc2cc(C)c(C)cc21)OC(=O)CCC	inactive
Oc1ccc(C2(c3ccc(O)cc3)CC3CC2C2CCCC32)cc1 (stereo not drawn)	16.7 µM (active)
CCCCCCCCCCCCCCCC(=O)OC[C@H](O)[C@H]1OC(=O)C(O)=C1O	38.9 µM (active)
O=C1C=CC(=O)N1	22.5 µM (active)
O=[N+]([O-])c1cc(Cl)c(Cl)c(Cl)c1Cl	inactive
O=Cc1cc(O)ccc1Br	inactive
Nc1cc(C(F)(F)F)ccc1S	8.49 µM (active)
O=CC=C(c1ccccc1)c1ccccc1	inactive
CN(C)c1ccc(SC#N)cc1	inactive
C/C(=C(/OCCOc1ccc(Cl)cc1)c1ccc(Cl)cc1Cl)n1ccnc1	inactive
CN(C)C(=O)C1(N2CCCCC2)CCN(CC[C@@]2(c3ccc(Cl)c(Cl)c3)CN(C(=O)c3ccccc3)CCO2)CC1	16.2 µM (active)
CSc1cnc(C)cn1	inactive

From PubChem BioAssay (Tox21)
